Six compounds from PubChem BioAssay (NCI) can be followed below.

The structures appear in SMILES notation. About 83,000 compounds went through this panel and 20% of them were active in at least one assay; those are over-represented in the sample as a whole.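 Percent growth is the endpoint: 0 to 100 indicates growth inhibition (40 means 60% inhibition), 0 means no net growth, and negative values indicate cell death.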 A number with no mark means an inactive call. The source made the active and inactive calls. How the source made its calls: active means growth percent below 10; inactive means the rest.

Test systems include NCI-H226 lung; NCI-H322M lung; HOP-62 NSCLC; NCI-H460 lung; HOP-92 NSCLC; NCI-H522 lung; A549/ATCC NSCLC; 786-0 renal; COLO 205 colon; DU-145 prostate; K-562 leukemia; MALME-3M melanoma; MDA-MB-231 breast; RXF 393 renal; SF-268 CNS; SF-295 CNS; SF-539 CNS; UACC-257 melanoma; M14 melanoma.
What all share (experiment): NCI-60 one-dose screen, 48 h (100 = growth as untreated, 0 = no growth, -100 = all killed)
Common to all, as to conditions: 10 µM unless noted

In the case of `Cc1c(C)c2c(c(C)c1OC(=O)CCC(=O)[O-])CCC(C)(CCCCCCCCCCC[P+](c1ccccc1)(c1ccccc1)c1ccccc1)O2` (centres undefined), the growth is -6.94% (active) in the experiment with NCI-H226 lung; 0.982% (active) with NCI-H322M lung; -67.7% (active) with HOP-62 NSCLC; -69% (active) in the experiment on NCI-H460 lung; -82.7% (active) in the experiment with HOP-92 NSCLC; -25.9% (active) in the experiment on NCI-H522 lung. Moreover, the growth is -2.64% (active) with A549/ATCC NSCLC; -49.7% (active) in the experiment on 786-0 renal; -52.9% (active) with COLO 205 colon; -54.1% (active) in the experiment on DU-145 prostate; 6.14% (active) in the experiment on K-562 leukemia; -83.6% (active) in the experiment with MALME-3M melanoma. For the same compound, the growth in the experiment with MDA-MB-231 breast was -34.2% (active); in the experiment on RXF 393 renal it was -78.3% (active); in the experiment with SF-268 CNS it was -61.3% (active); in the experiment on SF-295 CNS, -87.4% (active); in the experiment with SF-539 CNS, -69.1% (active); in the experiment with UACC-257 melanoma, -54.2% (active). Further, the growth with M14 melanoma was -60.3% (active).
Take `CCN1C(=O)N(CC)C2C1NN=c1s/c(=C\c3ccc([N+](=O)[O-])cc3)c(=O)n12` (centres undefined): the growth with NCI-H226 lung is 66.8%; in the experiment with NCI-H322M lung, 54.6%; in the experiment with HOP-62 NSCLC, 42.6%; in the experiment on NCI-H460 lung it was 8.23% (active); in the experiment on HOP-92 NSCLC it was 79.2%; with NCI-H522 lung it was -0.229% (active). Further, the growth in the experiment on A549/ATCC NSCLC is 30.4%; in the experiment with 786-0 renal it was 44.1%; in the experiment with COLO 205 colon, 13.3%; in the experiment on DU-145 prostate, 19.9%; in the experiment with K-562 leukemia, 9.56% (active); with MALME-3M melanoma it was 45.7%. The growth is 18.5% with MDA-MB-231 breast; 2.89% (active) with RXF 393 renal; 71.5% with SF-268 CNS; 13.2% in the experiment with SF-295 CNS; -7.87% (active) in the experiment with SF-539 CNS; 31.1% in the experiment with UACC-257 melanoma. Also, the growth with M14 melanoma was 12%.
Regarding `COc1ccc(CNc2c3ccccc3nc3ccccc23)cc1OC`, the growth with NCI-H226 lung is 27.9%; with NCI-H322M lung it was 29.8%; in the experiment on HOP-62 NSCLC, 34.5%; in the experiment with NCI-H460 lung it was 6.17% (active); in the experiment with HOP-92 NSCLC it was -9.67% (active); in the experiment on NCI-H522 lung, 18.2%. Besides, the growth with A549/ATCC NSCLC was 16.3%; with 786-0 renal it was 25.4%; in the experiment with COLO 205 colon, 5.3% (active); in the experiment with DU-145 prostate, 24.7%; with K-562 leukemia it was 8.81% (active); in the experiment on MALME-3M melanoma it was 7.92% (active). The growth is 19.4% with MDA-MB-231 breast; 3.58% (active) in the experiment on RXF 393 renal; 39.6% in the experiment on SF-268 CNS; 18.1% in the experiment with SF-295 CNS; 15.4% with SF-539 CNS; 22.1% in the experiment with UACC-257 melanoma. Further, the growth in the experiment with M14 melanoma is 17.7%.
As to `COc1ccc(-n2c(=O)n(-c3ccc(-c4nc5ccc(F)cc5s4)cc3)c(=O)c3cccnc32)cc1`, the growth with NCI-H226 lung is 105%; in the experiment on NCI-H322M lung it was 102%; in the experiment on HOP-62 NSCLC, 89.2%; in the experiment on NCI-H460 lung, 110%; with HOP-92 NSCLC, 118%; in the experiment on NCI-H522 lung, 88.8%. For the same compound, the growth was 96.5% in the experiment with A549/ATCC NSCLC; 99.5% with 786-0 renal; 106% in the experiment on COLO 205 colon; 106% in the experiment with DU-145 prostate; 99.7% in the experiment with K-562 leukemia; 101% in the experiment with MALME-3M melanoma. Moreover, the growth was 97.1% in the experiment on MDA-MB-231 breast; 129% in the experiment on RXF 393 renal; 106% in the experiment on SF-268 CNS; 94.5% in the experiment on SF-295 CNS; 107% with SF-539 CNS; 94.7% in the experiment on UACC-257 melanoma. Moreover, the growth in the experiment on M14 melanoma is 107%.
As for `CC(C)(C)[C@H](OCc1cn([C@H]2C[C@@H](O)[C@@H](CO)O2)c(=O)[nH]c1=O)c1ccc(C#Cc2ccccc2)cc1[N+](=O)[O-]`, the growth in the experiment on NCI-H226 lung is 99.3%; in the experiment on NCI-H322M lung, 47.6%; in the experiment on HOP-62 NSCLC it was 86%; in the experiment on NCI-H460 lung, 10.1%; in the experiment on HOP-92 NSCLC it was 58.1%; in the experiment on NCI-H522 lung, 45%. In addition, the growth with A549/ATCC NSCLC is 46.5%; in the experiment on 786-0 renal it was 27.8%; in the experiment with COLO 205 colon, 79.1%; with DU-145 prostate, 86.4%; in the experiment with K-562 leukemia it was 60.5%; with MALME-3M melanoma it was 84%. The growth was 91.7% in the experiment on MDA-MB-231 breast; 47.2% with RXF 393 renal; 81.5% with SF-268 CNS; 82% in the experiment on SF-295 CNS; 97.1% in the experiment on SF-539 CNS; 83.5% with UACC-257 melanoma. In the experiment on M14 melanoma, the growth is 45.1%.
On to `Clc1ccc2c(NCCCn3cnc4c(N5CCCC5)nc(Cl)nc43)ccnc2c1`, for which the growth with NCI-H226 lung is 102%; with NCI-H322M lung it was 92.7%; in the experiment with HOP-62 NSCLC it was 91.5%; in the experiment with NCI-H460 lung, 107%; with HOP-92 NSCLC it was 107%; in the experiment on NCI-H522 lung, 91.5%. For the same compound, the growth in the experiment with A549/ATCC NSCLC was 96.5%; with 786-0 renal it was 96.4%; in the experiment on COLO 205 colon, 88.2%; with DU-145 prostate, 106%; in the experiment on K-562 leukemia it was 90.4%; in the experiment on MALME-3M melanoma it was 101%. Moreover, the growth with MDA-MB-231 breast was 89.8%; in the experiment with RXF 393 renal, 123%; in the experiment with SF-268 CNS, 94.4%; in the experiment on SF-295 CNS, 101%; with SF-539 CNS, 99.1%; with UACC-257 melanoma, 102%. For the same compound, the growth in the experiment on M14 melanoma is 93.9%.
